{
  "source": "PubChem BioAssay (NCI)",
  "system": "MDA-MB-468 breast",
  "assay": "NCI-60 one-dose screen, 48 h (100 = growth as untreated, 0 = no growth, -100 = all killed)",
  "conditions": "10 µM unless noted",
  "note": "Several values for one entry are separate records, joined by “and”; a condition that tells them apart may be missing. Identical values can stand only once. The panel holds about 83,000 compounds, 20% with a hit somewhere; the sample as a whole holds those more often.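 Step 1: grow cells in 96-well plates. Step 2: add test compound at a single concentration. Step 3: incubate 48 h. Step 4: record percent growth.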 A number with no mark means an inactive call. Activity calls are given as the source filed them. How the source made its calls: active means growth percent below 10; inactive means the rest.",
  "data": [
    {"smiles": "O=S(=O)(NCCNc1nccc(-c2c(-c3ccc(F)c(O)c3)nc3occn23)n1)c1ccccc1", "values": [
      {"measurement": "growth", "result": 59.6, "unit": "%"}
    ]},
    {"smiles": "CN(C)C(=S)N=Nc1c(O)[nH]c2ccccc12", "values": [
      {"measurement": "growth", "result": "-2.36% (active)"}
    ]},
    {"smiles": "CC1=C2[C@@H](CC1)[C@]1(C)O[C@@](C3CC3)(C[C@H]1OC(=O)CO)[C@H]2OC(=O)/C=C/c1ccccc1", "values": [
      {"measurement": "growth", "result": 83, "unit": "%"}
    ]},
    {"smiles": "CSCCCNC(=O)c1ccc2c(c1)/C(=C/c1[nH]c(C)cc1C)C(=O)N2", "values": [
      {"measurement": "growth", "result": 42.7, "unit": "%"}
    ]},
    {"smiles": "CCCOC(=O)C(O)c1ccccc1", "note": "(stereo unspecified)", "values": [
      {"measurement": "growth", "result": 102, "unit": "%"}
    ]},
    {"smiles": "O=c1c(-c2nc3ccccc3[nH]2)cc2ccccc2n1Cc1cn(Cc2ccc(N3CCOCC3)cc2)nn1", "values": [
      {"measurement": "growth", "result": 64.3, "unit": "%"}
    ]},
    {"smiles": "COc1ccc(-c2conc2-c2ccccc2)cc1", "values": [
      {"measurement": "growth", "result": "-4.68% (active)"}
    ]},
    {"smiles": "CCCCCCCCCCCC[n+]1ccc(C(N)=O)cc1", "values": [
      {"measurement": "growth", "result": "-42.1% (active)"}
    ]},
    {"smiles": "O=C(CCCCCCSc1nc(-c2ccccc2)cc(-c2ccc(Cl)cc2)n1)NO", "values": [
      {"measurement": "growth", "result": "4.78% (active)"}
    ]},
    {"smiles": "OCC1OC(n2ccc3c(NO)ncnc32)C(O)C1O", "note": "(stereo unspecified)", "values": [
      {"measurement": "growth", "result": "-88.8% (active)"}
    ]},
    {"smiles": "NC1=NN=C(N)C1=Cc1cc2ccccc2n2nnnc12", "values": [
      {"measurement": "growth", "result": 94.8, "unit": "%"}
    ]},
    {"smiles": "COc1ccc2nc(NC(=O)c3cc(-c4ccc(F)cc4)n4nc(-c5ccccc5)cc4n3)sc2c1", "values": [
      {"measurement": "growth", "result": 103, "unit": "%"}
    ]},
    {"smiles": "O=C(Nc1nc2ccc([N+](=O)[O-])cc2s1)Nc1ccccc1Cl", "values": [
      {"measurement": "growth", "result": 58.5, "unit": "%"}
    ]},
    {"smiles": "O=C(Nc1ccc(Cl)c(Cl)c1)Nc1c(Oc2ccc(Cl)c(Cl)c2)ccc(Cl)c1S(=O)(=O)O", "values": [
      {"measurement": "growth", "result": "-5.92% (active)"}
    ]},
    {"smiles": "Nc1ccc(N=Nc2ccc(S(=O)(=O)O)cc2)c2ccccc12", "values": [
      {"measurement": "growth", "result": 97.2, "unit": "%"}
    ]},
    {"smiles": "Cn1c(=O)c2c(nc3n(-c4ccc(Cl)cc4Cl)c(Sc4nc(-c5ccccc5)c(C#N)c(=O)[nH]4)cn23)n(C)c1=O", "values": [
      {"measurement": "growth", "result": 60.5, "unit": "%"}
    ]},
    {"smiles": "C/C(Cc1ccc(Cl)cc1)=C(\\c1ccc(OCCCN(C)C)cc1)c1ccc(OC(=O)Cc2ccccc2)cc1", "values": [
      {"measurement": "growth", "result": 111, "unit": "%"}
    ]},
    {"smiles": "Cc1ccc(Cl)cc1NC(=O)CCl", "values": [
      {"measurement": "growth", "result": 73.5, "unit": "%"}
    ]},
    {"smiles": "Cc1ccc(Nc2ncnc3c2c(C)nn3-c2ccc([N+](=O)[O-])cc2)cc1", "values": [
      {"measurement": "growth", "result": 84.2, "unit": "%"}
    ]},
    {"smiles": "O=c1c2cc(F)ccc2sc2c(N3CCNCC3)nc3ccc(F)cc3c12", "values": [
      {"measurement": "growth", "result": "-59.9% (active)"}
    ]},
    {"smiles": "CN1CCCCC1CCN1c2ccccc2Sc2ccc(Br)cc21", "note": "(stereo unspecified)", "values": [
      {"measurement": "growth", "result": 32.1, "unit": "%"}
    ]},
    {"smiles": "CC(=O)Nc1nccs1", "values": [
      {"measurement": "growth", "result": 107, "unit": "%"}
    ]},
    {"smiles": "CC(C)Cc1nc(Nc2ccccc2)[nH]c(=O)c1C#N", "values": [
      {"measurement": "growth", "result": 14.5, "unit": "%"}
    ]},
    {"smiles": "O=[N+]([O-])c1cc(-c2ccccc2)c(O)c([N+](=O)[O-])c1", "values": [
      {"measurement": "growth", "result": 71.5, "unit": "%"}
    ]},
    {"smiles": "COc1ccccc1/C=C/C=N/NC1=NC2C(S1)N(C)C(=O)N2c1ccccc1", "note": "(stereo unspecified)", "values": [
      {"measurement": "growth", "result": 38.5, "unit": "%"}
    ]},
    {"smiles": "Nc1ccc2c(c1)C(=O)c1cc(Cl)c(Cl)cc1-2", "values": [
      {"measurement": "growth", "result": 89.9, "unit": "%"}
    ]},
    {"smiles": "N#CC(I)CS(=O)(=O)c1ccccc1", "note": "(stereo unspecified)", "values": [
      {"measurement": "growth", "result": 25, "unit": "%"}
    ]},
    {"smiles": "Cc1ccc2nc(-c3ccc(OCC(=O)N=Nc4c(O)[nH]c5ccccc45)cc3)[nH]c2c1", "values": [
      {"measurement": "growth", "result": 60.6, "unit": "%"}
    ]},
    {"smiles": "Oc1ccc(C2c3ccccc3Oc3ccccc32)c2cccnc12", "values": [
      {"measurement": "growth", "result": "9.14% (active)"}
    ]},
    {"smiles": "O=S1(=O)OC(c2cc(Cl)c(O)c(Br)c2)(c2cc(Cl)c(O)c(Br)c2)c2ccccc21", "values": [
      {"measurement": "growth", "result": 118, "unit": "%"}
    ]},
    {"smiles": "COc1cc2c(C#N)n3c(c2cc1OC)C(=O)C(c1ccccc1)Oc1ccccc1-3", "note": "(stereo unspecified)", "values": [
      {"measurement": "growth", "result": 74.5, "unit": "%"}
    ]},
    {"smiles": "CCNC(=O)Oc1ccc(/C(=C(\\C)c2ccc(Cl)cc2)c2ccc(OCCN3CCCCC3)cc2)cc1", "values": [
      {"measurement": "growth", "result": 56.5, "unit": "%"}
    ]},
    {"smiles": "CC(C)C1=NOC(=O)C1=Cc1cn(-c2cccnc2)nc1-c1ccccc1", "values": [
      {"measurement": "growth", "result": 108, "unit": "%"}
    ]},
    {"smiles": "COc1ccc(-c2csc(NC(=O)CSc3nc(C)c(-c4ccccc4)n3Nc3ccccc3)n2)cc1", "values": [
      {"measurement": "growth", "result": 91.3, "unit": "%"}
    ]},
    {"smiles": "Nc1ccn(C2O[C@H](CO)[C@@H](O)[C@@H]2O)c(=O)n1", "note": "(stereo partly specified)", "values": [
      {"measurement": "growth", "result": 78.3, "unit": "%"}
    ]},
    {"smiles": "CC(=O)c1ccc(Nc2nc(NCCO)nc(Nc3ccc(Cl)cc3)n2)cc1", "values": [
      {"measurement": "growth", "result": 65.7, "unit": "%"}
    ]},
    {"smiles": "O=C1OCc2cccc3cccc1c23", "values": [
      {"measurement": "growth", "result": 104, "unit": "%"}
    ]},
    {"smiles": "Oc1ccc(/C=C/c2ccccc2)cc1", "values": [
      {"measurement": "growth", "result": 81.3, "unit": "%"}
    ]},
    {"smiles": "O=C(CSc1nc2ccccc2c(=O)n1-c1ccc(S(=O)(=O)Nc2ccc(Cl)nn2)cc1)Nc1ccc(S(=O)(=O)Nc2ccc(Cl)nn2)cc1", "values": [
      {"measurement": "growth", "result": 94.9, "unit": "%"}
    ]},
    {"smiles": "Cn1cc(-c2csc(-c3c[nH]c4ccc(F)cc34)n2)c2cnccc21", "values": [
      {"measurement": "growth", "result": "-49.6% (active)"}
    ]},
    {"smiles": "Nc1nc2ncc(CNc3ccc(C(=O)N[C@@H](CCc4nn[nH]n4)C(=O)O)cc3)nc2c(=O)[nH]1", "values": [
      {"measurement": "growth", "result": "93.9% and 98.6%"}
    ]}
  ]
}
